Source: PubChem BioAssay AID588501 (NMMLSC, 2011)
Hit rate of the full screen: of about 360,000 compounds, about 420 (0.12%) were called active. Only a selection was taken, and actives are over-represented in it overall. A number with no mark means an inactive call. Rule as the data show it: active = inhibition above about 30%; inconclusive = no clear call, values can overlap the other calls; inactive = below that.

target: Lethal factor (Bacillus anthracis) (UniProt P15917); experiment: anthrax lethal factor cleavage blockers – biochemical, multiplex microsphere, MLPCN library, primary screen (AID 588501); settings: multiplex microsphere protease cleavage assay, LF; at 10 µM; active compounds read high; also: plate controls were buffer without enzyme for full effect and enzyme alone for no effect
Sequence (P15917 whole entry, looked up): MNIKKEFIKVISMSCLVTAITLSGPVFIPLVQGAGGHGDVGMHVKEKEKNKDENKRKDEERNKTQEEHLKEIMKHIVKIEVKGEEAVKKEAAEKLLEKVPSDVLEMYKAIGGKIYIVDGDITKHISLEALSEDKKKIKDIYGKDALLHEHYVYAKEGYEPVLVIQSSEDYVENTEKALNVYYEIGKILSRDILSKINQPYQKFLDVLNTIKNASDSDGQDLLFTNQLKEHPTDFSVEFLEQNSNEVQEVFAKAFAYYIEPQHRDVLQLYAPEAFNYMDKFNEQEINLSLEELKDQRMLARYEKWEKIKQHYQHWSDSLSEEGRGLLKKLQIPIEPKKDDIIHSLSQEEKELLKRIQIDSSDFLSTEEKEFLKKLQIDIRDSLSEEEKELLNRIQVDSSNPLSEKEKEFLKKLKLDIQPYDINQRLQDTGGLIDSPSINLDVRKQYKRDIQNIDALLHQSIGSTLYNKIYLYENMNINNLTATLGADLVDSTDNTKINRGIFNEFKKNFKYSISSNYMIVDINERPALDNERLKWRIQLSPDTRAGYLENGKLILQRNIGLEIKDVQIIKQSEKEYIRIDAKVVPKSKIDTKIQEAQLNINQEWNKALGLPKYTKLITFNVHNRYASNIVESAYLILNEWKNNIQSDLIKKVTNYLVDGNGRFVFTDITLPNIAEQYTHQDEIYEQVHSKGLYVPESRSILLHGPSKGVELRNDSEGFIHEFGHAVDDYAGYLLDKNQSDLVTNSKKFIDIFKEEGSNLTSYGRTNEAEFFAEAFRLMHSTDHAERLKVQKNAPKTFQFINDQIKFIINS

In order of rising inhibition:
1. CCn1c(CSc2nncn2-c2ccc(OC)cc2)nc2cc(S(=O)(=O)N(C)C)ccc21  -15%
2. CC(C)C[C@@H]1Cc2[nH][nH]c(=O)c2[C@H](CCc2ccccc2)O1  -14.1%
3. CC1CCN(CC(=O)Nc2nccs2)CC1  -13.6%
4. CC(=O)c1nn(-c2ccc(C)cc2)cc1C(=O)c1cccc(Br)c1  -8.2%
5. COc1ccccc1NC(=S)N1CCC(NC(=O)C23CC4CC(CC(C4)C2)C3)CC1  -7.9%
6. CCn1c(CNC(=O)c2cc(OC)c(OC)c(OC)c2)cc2cc(C)ccc21  -7.8%
7. CC1=NNC(=O)C1CCC(=O)N/N=C\c1ccc(Cl)c(Cl)c1 (stereo not given)  -7.6%
8. COCCNC(=O)C(c1ccc(O)cc1)N(C(=O)CCC(=O)Nc1nccs1)c1ccc(C)cc1 (stereo not given)  -7%
9. CCCn1nnnc1NC(=O)COc1ccc(Cl)cc1C  -6.9%
10. O=C(c1ccc(Cl)cc1)N1N=C(c2ccccn2)CC1(O)C(F)(F)F (stereo not given)  -6.7%
11. Clc1ccc(Cn2ncc3c(NCc4cccnc4)ncnc32)cc1  -6.4%
12. CCCCC(NS(=O)(=O)c1ccc(C)cc1)C(=O)Oc1ccc2c3c(c(=O)oc2c1)CCC3 (stereo not given)  -6.2%
13. CS(=O)(=O)N(CC(=O)N1CCOCC1)c1cccc(Cl)c1Cl  -5.7%
14. COCC(C)NCc1cc(Br)ccc1OC (stereo not given)  -4.9%
15. Cc1ccc(NC(=O)CSCC(=O)N2CCOCC2)cc1  -4.8%
16. COc1cc2c(cc1OC)C(/C=C/c1ccco1)=NCC2  -4.6%
17. COC(=O)CSc1ncnc2c1cnn2-c1ccc(C)cc1C  -4.4%
18. CCCCNc1ccc(C(=O)Nc2cccc(C)n2)cc1[N+](=O)[O-]  -4.4%
19. COc1ccccc1N(CC(=O)Nc1c(C)n(C)n(-c2ccccc2)c1=O)S(=O)(=O)c1ccccc1  -3.9%
20. CCOC(=O)[C@H]1[C@H]2COc3ccc(C)cc3[C@@H]2N2C(=O)CN(Cc3ccc(F)cc3)C(=O)[C@@]12C  -3.6%
21. CC(=O)NCCC(=O)Nc1cc(S(=O)(=O)N2CCCCC2)ccc1Oc1cccc(C)c1  -3.6%
22. CCCC(NC(=O)c1ccccc1)c1nc2ccccc2n1Cc1ccc(C(=O)OC)o1 (stereo not given)  -3.6%
23. COC(=O)c1ccc(NC(=O)C23CC4CC(C2)CC(n2cnc(Cl)n2)(C4)C3)cc1  -3.6%
24. COc1ccc(Br)cc1CN(C)CC(=O)Nc1cc(Cl)cc(Cl)c1  -3.4%
25. Cc1cc(C)c(NC(=O)CN2CCCCCC2)c(C)c1  -3.3%
26. Cc1cccc(C)c1NC(=O)CNC(=O)c1ccc(N2CCOCC2)c([N+](=O)[O-])c1  -3%
27. CC1(c2ccc(Cl)cc2)NC(=O)N(CC(=O)c2ccc3c(c2)OCO3)C1=O (stereo not given)  -2.8%
28. CCOC(=O)N1CCN(C(=O)c2ccc3c(=O)n(CCc4ccc(OC)c(OC)c4)c(=O)[nH]c3c2)CC1  -2.6%
29. COc1cc(NS(=O)(=O)c2ccc(NC(=O)CN3C(=O)c4ccccc4C3=O)cc2)ncn1  -2.5%
30. O=C(COc1ccc(S(=O)(=O)N2CCCC2)cc1[N+](=O)[O-])N1CCCCC1  -2.5%
31. COc1ccc([C@H]2CC(=O)C[C@@H](CCn3cc(CC4CCCC4)nn3)O2)cc1  -2.3%
32. CCOCC(=O)NCc1ccc2c(c1)cc(C)n2C  -2.3%
33. COc1ccc(NC(=S)N2CCc3cc(OC)c(OC)cc3C2)cc1  -2.2%
34. CCCCC(CC)CNC(=O)C(=O)C1C(=O)Nc2ccccc21 (stereo not given)  -2.2%
35. COC(=O)CNS(=O)(=O)c1ccc(Cc2ccc(S(=O)(=O)NCC(=O)OC)cc2)cc1  -2.1%
36. O=S(=O)(NC1CCCC1)c1ccc(-n2cnnn2)cc1  -2%
37. O=C(COc1ccc2c(C(F)(F)F)cc(=O)oc2c1)Nc1ccc2c(c1)OCCO2  -1.9%
38. Cc1ccc2c(c1)C(O)(CC(=O)c1cccnc1)C(=O)N2 (stereo not given)  -1.9%
39. COc1ccccc1C(=O)Nc1ccnn1C1CCN(C(=O)C(C)(C)C)CC1  -1.9%
40. O=C(NNC(=O)c1ccccc1[N+](=O)[O-])Nc1ccccc1C(F)(F)F  -1.8%
41. CCN(C(=O)COC(=O)c1ccccc1O)c1cccc2ccccc12  -1.8%
42. NNc1nc2c(Cl)cccc2s1  -1.6%
43. CCOC(=O)C1CCCN(C(=O)c2ccc(N(C)C)cc2)CC1 (stereo not given)  -1.5%
44. O=C(O)c1ccc(N/N=C/c2ccc3ncccc3c2)cc1  -1.5%
45. COc1ccc(CN2CC(C(=O)NCCN3CCN(c4ccccc4F)CC3)CC2=O)cc1 (stereo not given)  -1.5%
46. COC(=O)C1(C(=O)OC)C/C=C\CN(S(=O)(=O)c2ccccc2[N+](=O)[O-])CCC1  -1.4%
47. CCc1ccc(NC(=O)CS(=O)CC(=O)NCCCc2ccccc2)cc1 (stereo not given)  -1.4%
48. C=CCN(Cc1nc(-c2cc(OC)c3c(c2)OCO3)oc1C)C1CCS(=O)(=O)C1 (stereo not given)  -1.3%
49. O=C(COc1ccc(Cl)cc1)NCc1nnc(SCC(=O)NCC2CCCO2)o1 (stereo not given)  -1%
50. Cn1cc(CCC(=O)N2CCCC(C(=O)c3ccc(C(C)(C)C)cc3)C2)cn1 (stereo not given)  -0.9%
51. CN(CC(=O)NCCc1ccccc1)S(=O)(=O)c1cnc[nH]1  -0.9%
52. O=C1N[C@@H](Cc2ccccc2)C(=O)N2[C@@H]3N(S(=O)(=O)c4ccc(F)cc4)c4ccccc4[C@]3(Br)C[C@@H]12  -0.7%
53. CCc1nn(CCCC(=O)Nc2ccc(C)c(C)c2)c(=O)c2cc3occc3n12  -0.7%
54. Cc1cc(C)c(CN2CCN(C(=O)Cn3ccc(NC(=O)OCc4ccccc4)nc3=O)CC2)c(C)c1  -0.5%
55. COc1ccc(N(CCC#N)S(=O)(=O)c2ccc(Cl)cc2)cc1  -0.4%
56. CC(C)N(C(=O)Cn1cc(SCC(=O)N2CCCC2)c2ccccc21)C(C)C  -0.2%
57. CC(C)n1c(SCC(=O)Nc2ccccc2N2CCCCC2)nc2c1c(=O)n(C)c(=O)n2C  0%
58. COCCn1nnnc1CN1CCC(NC(=O)Nc2cccc(OC)c2)CC1  0.1%
59. COc1cc(/C=C2\SC(=O)NC2=O)ccc1OCc1ccc(Cl)nc1  0.2%
60. Cc1nccn1-c1ccc(NC(=O)[C@H]2O[C@@H](n3cnc4c(N)ncnc43)[C@H](O)[C@@H]2O)cc1  0.8%
61. Cc1c(Br)ccc(NC(=O)COc2ccccc2C(N)=O)c1C  0.9%
62. CCOc1ccc(CCNC(=O)C2=C(C)C(=O)OC23CCC(C)CC3)cc1OCC (stereo not given)  1.1%
63. O=C(NCc1ccccc1)C1C(=O)N(Cc2ccccc2)C(=O)C1C1(O)CCCC1 (stereo not given)  1.3%
64. C=CC[C@H](CC(=O)OC(C)(C)C)C(=O)OC[C@H]1CCCN1C(=O)[C@H](CC=C)CC(=O)N(CCO)Cc1ccccc1  1.8%
65. O=S(=O)(Nc1cccc(-n2cnnn2)c1)c1cnc(Cl)c(Cl)c1  1.8%
66. CCCc1cc(=O)[nH]c(SCc2ccc(C#N)cc2)n1  2.2%
67. COc1c(C(=O)N2CCCC2)ccc2ccccc12  2.3%
68. CN(C(=O)c1cccc(NC(=O)Cc2cccc([N+](=O)[O-])c2)c1)C1CCCCC1  2.5%
69. CCOc1cc(/C=C(/C#N)c2ccc(Cl)cc2)cc(Cl)c1OCC(=O)O  2.5%
70. CCOC(=O)C1CCCN(S(=O)(=O)c2ccc(-n3cnnn3)c(C)c2)C1 (stereo not given)  2.9%
71. Cc1ccc(-n2ncc3c2CC(C)(C)CC3NC(=O)CCc2cnn(C)c2)cc1 (stereo not given)  3%
72. O=C(CN1CCOCC1)Nc1c(Cl)cc(Cl)cc1Cl  3.3%
73. CN(C)c1ccc(/C=C2\CC3C4CC=C5CC(O)CCC5(C)C4CCC3(C)C2=O)cc1 (stereo not given)  3.3%
74. O=C(CCNC(=O)c1ccc([N+](=O)[O-])cc1)Nc1ccccc1N1CCOCC1  3.7%
75. Cc1cc(NCc2cccnc2)no1  4.1%
76. CCOC1=C2[C@H]([C@H]3C(=O)N(c4ccccc4)C(=O)[C@H]3C1)[C@@H](c1ccccc1)N(S(=O)(=O)c1ccc(C)cc1)[C@H]2c1ccccc1  4.4%
77. CC(=O)Nc1ccc(S(=O)(=O)NCC(=O)OCC(=O)c2ccc[nH]2)cc1  4.9%
78. Fc1ccccc1OCCCCn1cncn1  7.4%
79. COc1cc(-c2nnc(Cn3cc(C(F)(F)F)ccc3=O)o2)cc(OC)c1OC  11.3%
80. COCc1cc(=O)[nH]c(-c2ccc(C(F)(F)F)cc2)n1  13.9%

For `O=C(CN1CCCCCC1)Nc1c(Cl)cc(Cl)cc1Cl`, the inhibition was 37.6% (active).
With `Cc1cc(S(=O)(=O)NC2CCCC2)ccc1-n1cnnn1` the inhibition was 35.6% (active).
With `COc1ccccc1C1CCN(C(=S)Nc2ccc(Br)cc2)CC1` the inhibition was 49.5% (active).
With `Brc1ccc2ncnc(NCc3cccnc3)c2c1` the inhibition was 42.4% (active).
With `NCCCCCC(=O)N/N=C/c1ccc2nccnc2c1` the inhibition was 43.2% (active).
For `COCc1cc(=O)[nH]c(SC)n1`, the inhibition was 45% (active).
With `COc1cc(C(=O)NCc2ccc3c(c2)cc(C)n3C)cc(OC)c1OC` the inhibition was 34.6% (active).
`COc1cc(/C=C2\SC(=S)N(Nc3ncc(C(F)(F)F)cc3Cl)C2=O)cc(OC)c1OC` was tested, and the inhibition was 61.6% (active).
In the case of `COc1ccc(Br)cc1CNCCc1cccc(Cl)c1`, the inhibition is reported as 43.6% (active).
For `COC(=O)C[n+]1cccc2ccccc21`, the inhibition was 29.8% (active).
